Screening data (PubChem BioAssay)
VDR inhibitor: Inhibitors of the vitamin D receptor (VDR): qHTS. Vitamin D3 receptor (Homo sapiens), P11473. VDR-SRC2-3 peptide fluorescence polarization, 2 h. Potency, µM, for inactives: max response, negative = inhibition, most hits filed as inhibitors. hit rate 0.93% among 400,000. AID 504847, 2011; further: potency means the concentration at half of the fitted maximal effect
Target sequence (P11473 whole entry, looked up): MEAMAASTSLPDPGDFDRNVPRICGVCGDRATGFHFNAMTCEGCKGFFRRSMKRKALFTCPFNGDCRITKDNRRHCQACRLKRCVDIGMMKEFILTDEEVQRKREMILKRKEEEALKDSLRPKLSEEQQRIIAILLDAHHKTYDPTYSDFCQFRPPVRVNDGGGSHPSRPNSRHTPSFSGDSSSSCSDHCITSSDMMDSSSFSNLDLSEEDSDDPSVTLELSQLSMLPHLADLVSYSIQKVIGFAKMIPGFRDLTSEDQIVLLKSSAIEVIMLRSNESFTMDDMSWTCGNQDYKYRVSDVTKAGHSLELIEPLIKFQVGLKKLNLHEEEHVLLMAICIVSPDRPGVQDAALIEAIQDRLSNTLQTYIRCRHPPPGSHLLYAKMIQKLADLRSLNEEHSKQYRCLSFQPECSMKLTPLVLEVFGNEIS
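Measured by FP: displacement of SRC2-3 coactivator peptide from VDR by library compounds, following a two-hour ambient incubation.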
G9a block: qHTS Assay for Inhibitors of Histone Lysine Methyltransferase G9a. Histone-lysine N-methyltransferase EHMT2 (Homo sapiens), Q96KQ7. G9a H3K9 monomethylation, AlphaScreen, 2 h. Potency, µM (doses to about 102 µM), without a hit: top-dose activity, negative = inhibition, actives largely listed as inhibitors. hit rate 8.8% among 350,000. AID 504332, 2011; further: potency means the concentration at half of the fitted maximal effect; nearly all actives have a fitted effect of over 75% in size
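Readings reflect AlphaScreen signal from monomethyl-H3K9 antibody detection. HMT at 20 nM; substrate b-H3K9 500 nM; cofactor SAM 20 uM; 2 h RT reaction; compounds tested as titrations in qHTS with 15 min preincubation.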
PLK1 PBD inh: qHTS for Inhibitors of PLK1-PDB (polo-like kinase 1 - polo-box domain): Primary Screen; Serine/threonine-protein kinase PLK1 (Homo sapiens), P53350; Plk1 PBD binding of FITC phosphopeptide, fluorescence polarization; Potency, µM, without a hit: max response, negative = inhibition, most hits filed as inhibitors; hit rate 2.8% among 360,000; further: potency means the concentration at half of the fitted maximal effect; series mostly up to about 57 µM; nearly all actives have a fitted effect of over 65% in size
MmCpn inh: Inhibitors of TCP-1 ring complex (TRiC) of Methanococcus maripaludis (MmCpn): qHTS. purified Mm-Cpn ATPase, ADP Transcreener TR-FRET. Potency, µM (doses to about 76.9 µM), for the others: top-dose activity, negative = inhibition, hits mostly inhibitors. hit rate 0.031% among 330,000. AID 504842, 2011; further: potency means the concentration at half of the fitted maximal effect; nearly all actives have a fitted effect of over 80% in size
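Measured: ADP formation by purified Mm-CPN. Conditions: 25 nM protein, 10 uM ATP, Tris pH 7.4 with Mg2+, K+ and DTT, 37°C for 30 min. Detection: Transcreener HTRF after 30 min at room temperature.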
CCT modulator: High-Throughput Screening for Modulators of Cytosolic Chaperonin Activity; purified chaperonin ATPase assay, HTRF ADP detection, 30 min; AID 651819, 2012; hit rate 0.3% among 360,000; activity change, % (concentration not given with the values), hits read low; in the data active means activity change below about -30%
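First, chaperonin was dispensed at 40 nM or 20 nM final depending on batch activity. Next, compounds were pinned at 76 uM and ATP added at 10 uM. After 30 min at 37 °C, ADP detection reagents ran 30 min at ambient temperature.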
Sfp PPTase inh: qHTS Assay for Inhibitors of Bacillus subtilis Sfp phosphopantetheinyl transferase (PPTase). AID 1490, 2009. Biochemical Sfp PPTase activity, qHTS. 4'-phosphopantetheinyl transferase ffp (Bacillus subtilis), Q9F4F7. Potency, µM, for the others: largest response in the series, negative = inhibition, hits mostly inhibitors. hit rate 3.5% among 310,000;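 further: the enzyme is Sfp with the accession as filed and its product quenches rhodamine fluorescence; potency means the concentration at half of the fitted maximal effect; 0% = enzyme reaction without inhibitor and -100% = no enzyme wells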
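Step 1, compound plus 15 nM Sfp-PPTase, 15 min, room temperature. Step 2, add rhodamine-CoA (5 uM) and BHQ-2-YbbR (12.5 uM). Step 3, read 525/598 nm fluorescence at 0 and 30 min.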
Numbers without * were called inactive; [ ] = remark or other dose. This is a sample that favours compounds with a hit; in the whole collection about 10% have one here. Unless noted, the call rests on the fitted dose curve; in most records, active means well fitted curve in the direction sought with a large enough effect; inconclusive means small, poorly fitted or top-dose-only effect, or another doubt; inactive means no such curve, though single readings can be large; an effect the other way counts as inactive or inconclusive. Unless noted, on the % scale 0 is the no-effect control and ±100 the full control effect.

What do the screens show for `CCC(CC)C(=O)Nc1nc2c(s1)CC(C)CC2` (configuration not stated)?
VDR inhibitor: 12.4%; G9a block: -21.4%[59 µM]

What do the screens show for `Cc1ccc(-c2cc(C(F)(F)F)n3nc(C(=O)Nc4ccon4)cc3n2)cc1C`?
VDR inhibitor: 89.1µM*; G9a block: 10.5%; PLK1 PBD inh: -13.2%; MmCpn inh: -4.3%; CCT modulator: -3.1; Sfp PPTase inh: 18.6%

What do the screens show for `Cc1ccc(N2C(=O)c3ccccc3C2=O)cc1`?
VDR inhibitor: 10.0%; PLK1 PBD inh: 8.5%; MmCpn inh: 0.5%; CCT modulator: -1.8; Sfp PPTase inh: 10.0%

Results for CCOc1cc(Br)c(C2C(C(=O)OC)=C(C)NC3=C2C(=O)c2ccccc23)cc1OCC (configuration not stated) ?
VDR inhibitor: -4.5%; G9a block: 17.8µM*

Results for COc1ccc(C(=O)/C(=C\c2ccco2)N2C=CC=CC2=C(C#N)C#N)cc1 ?
VDR inhibitor: 39.8µM*; G9a block: 11.2%[2.33 µM]; PLK1 PBD inh: 21.2µM*; MmCpn inh: -0.8%; CCT modulator: -0.1; Sfp PPTase inh: 17.8µM*

How did Cn1c(=O)c(=O)n(C)c2cc(N3CCCC3)c(NS(=O)(=O)c3ccc(F)cc3)cc21 do in these assays?
VDR inhibitor: -11.7%; G9a block: 39.8µM*; PLK1 PBD inh: -9.3%; MmCpn inh: -1.1%; CCT modulator: -1.7; Sfp PPTase inh: 1.5%

How did Cc1ccc(S(=O)(=O)Nc2ccc(-c3cn4ccc(C)cc4n3)cc2)cc1 do in these assays?
VDR inhibitor: inconclusive; G9a block: 44.7µM*; PLK1 PBD inh: inconclusive; MmCpn inh: -1.7%; CCT modulator: -1.9; Sfp PPTase inh: -1.1%

What do the screens show for `CCc1ccc(NCc2cccn2-c2nnc(N3CCCCCC3)s2)cc1`?
VDR inhibitor: -13.6%; G9a block: -21.5%[59 µM]

What do the screens show for `O=[N+]([O-])c1ccc(Nc2cccc(F)c2)nc1`?
VDR inhibitor: -6.1%; G9a block: 50.1µM*; PLK1 PBD inh: 0.2%; MmCpn inh: 1.5%; CCT modulator: -2.6; Sfp PPTase inh: 15.8%

How did CCOC=C1C(=O)N(C(C)=O)c2cc(OC)c(OC)cc21 do in these assays?
VDR inhibitor: -21.1%; PLK1 PBD inh: -20.6%; CCT modulator: -1.2

Results for CCCN(C(=O)c1cc2c(s1)-c1ccccc1SC2)c1ccccc1F ?
VDR inhibitor: 2.5%; G9a block: 108.1%[59 µM]

How did Cn1c(NCCCCO)nc2c1c(=O)n(Cc1ccc(Cl)cc1)c(=O)n2C do in these assays?
VDR inhibitor: -0.1%; G9a block: 8.4%[59 µM]

What do the screens show for `COc1ccc(OC)c2c1C(=O)CC2C` (configuration not stated)?
PLK1 PBD inh: 3.7%; CCT modulator: 2.7

Results for CC(C)Oc1ccc(CNC(=O)c2ccc3nc(Cc4ccccc4)oc3c2)cc1 ?
VDR inhibitor: 13.9%; G9a block: -3.0%[59 µM]

How did O=c1nc2n(-c3ccccc3F)c3ccccc3cc-2c(=O)[nH]1 do in these assays?
VDR inhibitor: -10.1%; G9a block: -20.7%[59 µM]

Results for Oc1cccc(C=NNc2ccccn2)c1 ?
VDR inhibitor: -14.1%; PLK1 PBD inh: -3.8%; CCT modulator: -0.8

How did Cc1ccc2oc(-c3ccc(C)c(NC(=O)c4ccc(N5CCC(C)CC5)c([N+](=O)[O-])c4)c3)nc2c1 do in these assays?
VDR inhibitor: -17.8%; G9a block: -27.6%[59 µM]

Results for COc1cccc(Cn2cnc3c2c(=O)n(C)c(=O)n3C)c1 ?
VDR inhibitor: -8.1%; G9a block: 28.5%[59 µM]
